LYP inh 2 = inhibitors of human LYP (PTPN22) phosphatase; Q9Y2R2; recombinant LYP catalytic domain, DiFMUP fluorescence; inhibition, % at 2 µM; hit rate 0.21% among 96,000;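 active = inhibition at 2 µM at or above a set limit, the screen mean plus 3 SD, cut at about 24% in these data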;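 also: 0% = DMSO with enzyme and 100% = enzyme fully blocked by orthovanadate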
PTPN22 act = increases human PTPN22 phosphatase activity | Q9Y2R2 | recombinant LYP, DiFMUP fluorescence; 0 = plate median, 100 = signal doubled | activation, % at 2 µM | hit rate 0.11% among 96,000 | AID 697;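 active = activation at 2 µM above a set limit, the mean plus 5 SD, cut at about 37% in these data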
PLK1 PBD inh = blocks phosphopeptide binding to human Plk1 polo box domain | P53350 | Plk1 PBD phosphopeptide binding, fluorescence polarization | inhibition, %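 (tested at about 20 µM)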 | hit rate 0.13% among 97,000 | AID 693; in the data active = inhibition above about 34%, passing the limit was not always enough
PLK1 kinase inh = inhibitors of human PLK1 kinase; P53350; recombinant PLK1 kinase, TR-FRET peptide phosphorylation; hit rate 0.53% among 97,000; inhibition, % at 10 µM;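 active = inhibition of 50% or more in the single-concentration screen; inactive = inhibition below 50%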;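 also: 0% = DMSO max control and 100% = H-89 dihydrochloride min control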
Pyk2 oligo antag = Pyk2 (human) oligomerization antagonism | Q14289 | Q293 cells, Pyk2 FERM NanoBiT luminescence; active compounds read low | z-score (the deposit names both 25 µM and 10 µM) | hit rate 0.83% among 99,000 | AID 1347419;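 active = Z-score of -3 or lower, scaled per plate to the spread of control and sample wells; inactive = z-score above -3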;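 also: negative z-score means lost luminescence so less FERM oligomerization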
The depositor's hits bear a star; . = no result given. A selection: hits, their analogues and other compounds. The true share with any hit is near 1.7%.

SMILES	LYP inh 2	PTPN22 act	PLK1 PBD inh	PLK1 kinase inh	Pyk2 oligo antag
FC(F)(F)c1cc(-c2ccccc2)nc(NCc2cccnc2)n1	5	-3	-23	-6	-3.4*
FC(F)(F)c1nc(-c2cccs2)ncc1-c1nnnn1-c1ccc(Cl)cc1	3	-4	3	-5	-3.1*
CCn1c(Cc2cccc3ccccc23)nnc1SCC(=O)Nc1nccs1	7	-7	-6	65*	0.39
COCCn1nnnc1C(c1ccc(OC)cc1OC)N1CCN(c2ccccc2)CC1 (stereo not given)	-12	11	8	-13	-4.1*
Cc1ccc(NC2=CC(=O)C(=O)c3ccccc32)cc1	6	-10	34	-8	-1.9
Cc1cc(=O)oc2cc(OCc3cc4c(cc3Cl)OCO4)ccc12	10	-4	13	5	0.5
N#Cc1c(NC(=O)c2ccc(Cn3cc(Br)cn3)o2)sc2c1CCCCC2	5	-4	-4	-12	-0.13
C/C(=N\NC(=O)c1ccc(Cl)cc1)c1ccc(Br)s1	-6	10	67*	-7	-0.11
O=C(NCC(c1cccnc1)N1CCN(c2ccc(F)cc2)CC1)OCc1ccccc1 (stereo not given)	1	0	-16	-8	-3
O=c1c(-c2ccc3c(c2)OCCO3)coc2cc(O)cc(O)c12	-2	-2	-17	-7	-3.7*
CCOC(=O)c1c(CN2CCCCC2)n(C)c2ccc(OC)c(S(=O)(=O)c3ccccc3)c12	.	.	.	.	-0.7
COc1ccc(CNc2nc(NCc3ccc(OC)cc3)n(C(C)=O)n2)cc1	-3	5	2	0	-0.56
NC(=O)c1cc(Cc2ccccc2)sc1NC(=O)c1ccco1	.	.	.	.	-3.1*
CSc1nnc(-c2sc3cc(C(F)(F)F)cnc3c2-c2ccccc2)n1C	-4	5	9	-11	-3.1*
O=C(O)CSc1nnc(-c2ccncc2)n1-c1ccc(Cl)cc1	10	-8	1	-7	-0.67
Cc1ccc(C(=O)NCCSC2CCCCC2)cc1S(=O)(=O)Nc1ccccc1	2	0	1	-16	-1.7
COC(=O)Oc1ccc(/C=N/NC(=O)CSCc2ccccc2Br)cc1OC	-1	3	21	-7	-0.49
COc1cc(NS(=O)(=O)c2cccc3nsnc23)c(C(=O)O)cc1OC	-12	9	19	-5	-0.02
CC1=C(C(=O)OCc2ccc3c(c2)OCO3)C(c2ccccc2)NC(=O)N1 (stereo not given)	-8	6	-11	-9	-3.4*
O=C(CCNC(=O)c1ccc(Br)o1)NCc1ccccn1	4	-6	17	10	0.61
O=C(O)CCCN1C(=O)/C(=C/c2ccc(-c3nc4ccccc4s3)o2)SC1=S	41*	-38	-26	-16	1.9
O=C(NCc1ccco1)c1ccc2nc3sc4c(c3c(=O)n2c1)CCCC4	25*	-26	20	-11	.
CCc1nnc(NC(=O)CSc2nnc(-c3c[nH]c4ccccc34)n2CCOC)s1	2	-2	21	-9	-0.32
CCNc1nc(N)c(C(=O)c2ccc(Cl)s2)s1	-3	1	-26	68*	-0.47
CC(C)(C)NC(=O)CN(C(=O)CSc1nnc(COc2ccccc2)o1)c1cccc(F)c1	5	-3	4	-11	3.4
SMILES	LYP inh 2	PTPN22 act	PLK1 PBD inh	PLK1 kinase inh	Pyk2 oligo antag
COc1ccc(NC(=O)c2cn(-c3ccccc3)nc2-c2cc3ccccc3o2)cc1	4	2	0	-2	-4.5*
COc1ccc(NS(=O)(=O)c2cccc(N/C(=N\S(=O)(=O)c3ccccc3)c3ccc(F)cc3)c2)cc1	.	.	.	.	-0.56
CCOC(=O)c1c(NC(=O)CN2CCCCC2)sc2c1CCC(C=O)=C2Cl	12	-12	7	-7	-3.1*
Cc1nn(-c2ccccc2)c(Cl)c1C(=O)OC(C)C(=O)NC(=O)NC1CCCCC1 (stereo not given)	22	-18	-13	-1	-4.2*
Cc1cc(C(C)(C)C)cc(C)c1COC(=O)C1CCC(=O)N1 (stereo not given)	27*	-28	-22	-2	0.95
CCCCN(Cc1ccccc1)C(=O)c1cnc2n(c1=O)CCS2	-7	5	14	-11	0.49
O=C(Cn1cc2c(n1)CCCC2)NCCCN1CCN(c2ccccc2F)CC1	-4	2	15	-12	.
Cc1ccc(-c2c(C#N)c(N)n3c(nc4ccccc43)c2C#N)cc1	10	-5	-2	-10	-4*
Cc1c(N=Cc2cc3c(cc2Cl)OCO3)c(=O)n(-c2ccccc2)n1C	.	.	.	.	1.3
COc1cc2nc(CN(C)CC(=O)Nc3ccc(N4CCOCC4)cc3)[nH]c(=O)c2cc1OC	.	.	.	.	0.24
COc1cc(/C=c2\s/c(=C(/C#N)C(=O)N3CCCC3)n(-c3ccccc3)c2=O)ccc1O	0	-1	-63	-18	-3*
